# Results taken from PubChem BioAssay AID1259343 (VanderVen Lab, College of Veterinary Medicine, Cornell …, 2017).
# Out of some 6,200 compounds screened, about 2,900 (47%) were called active. Rule as the data show it: active = inhibition above about 50%; inactive = the rest. The set was probably picked from earlier hits. Some of the results follow.
# Experiment: Mycobacterium tuberculosis growth inhibition, primary screen (AID 1259343)
# Details: inhibition: at 10 µM, active compounds read high; outcome: 10 uM
row,SMILES,inhibition
1,CCCCCCCCON1C(=O)C2C3C=CC(O3)C2C1=O (stereo not given),8.42% (inactive)
2,O=C(NCc1ccc(S(=O)(=O)N2CCCCC2)cc1)NCc1cccc(C(F)(F)F)c1,91.4% (active)
3,COc1cc(F)ccc1Oc1ccc2c(C3CC3)noc2n1,47.7% (inactive)
4,COc1ccc(C)cc1NC(=O)N1CCN(CCCOC(c2ccc(Cl)cc2)c2ccc(Cl)cc2)CC1,-0.67% (inactive)
5,CC1CCC(C(C)C)C(OC(=O)Cn2c(-c3ccccc3)[n+](C)c3ccccc32)C1 (stereo not given),36.3% (inactive)
6,CC(C)NS(=O)(=O)Cc1ccc(CNC(=O)Nc2ccc(-c3ccccc3)cc2)cc1,-37.3% (inactive)
7,Fc1cccc(-n2[nH]nnc2=S)c1,90.8% (active)
8,Cc1cc(C)cc(C(=O)Nc2cc(C)nn2-c2nc(C)cc(=O)[nH]2)c1,100% (active)
9,COc1ccc(NC(=O)c2sc(=O)n(Cc3cccc(F)c3)c2C)cc1,60.5% (active)
10,Fc1ccc(NN=Cc2ccc3c(c2)OCCO3)c(F)c1,37% (inactive)
11,S=c1nc(-c2ccc(Br)cc2)[nH][nH]1,-31.4% (inactive)
12,O=C(CCc1nc2ccccc2s1)N1CCN(Cc2ccc(C(F)(F)F)cc2)CC1,88.1% (active)
13,Clc1ccc(C2CC(c3ccc(Cl)cc3)n3ncnc3N2)cc1 (stereo not given),-10.5% (inactive)
14,Fc1ccccc1OCc1n[nH]c(=S)o1,47.7% (inactive)
15,N[C@H]1CN[C@H](C(=O)N2CC(N3CCCCC3)C2)C1,-19.7% (inactive)
16,NC(=O)C1CCN(C(=O)c2ccc(-c3cccc(Cl)c3Cl)o2)CC1,57.6% (active)
17,CN1CC(CNC(=O)OCc2ccccc2)CC2c3cccc4c3c(cn4C)CC21 (stereo not given),96.7% (active)
18,Oc1cccc(-c2cc(C3CCN(Cc4ccc5nonc5c4)C3)ccn2)c1 (stereo not given),14.6% (inactive)
19,Cc1oc(-c2cc3c(cc2Cl)OCO3)nc1CN(C)Cc1ccc(C(F)(F)F)cc1,46.8% (inactive)
20,CCCc1cc(=O)[nH]c(-n2nc(C)cc2NC(=O)c2ccc(C)cc2)n1,101% (active)
21,O=C(Nc1ccc(-n2cccn2)cc1)C1CCCCN1Cc1cc2ccccc2[nH]1 (stereo not given),80.4% (active)
22,CN(CCCC(=O)Nc1ccc2[nH]c(=S)oc2c1)C(=O)OC(C)(C)C,73.7% (active)
23,COc1ccc(-c2cc(NC(=O)C3CC3)ccc2OC)cc1,93.7% (active)
24,CC(C)c1nnc(NC(=O)c2cccc(I)c2)s1,90.6% (active)
25,CCc1ccc(C(=O)Nc2ccc(Br)cc2)s1,73.9% (active)
26,O=C(Nc1cccc(-c2cccc(Cl)c2)c1)C1CCN(C(=O)C2CC=CCC2)CC1 (stereo not given),81.6% (active)
27,CC(=O)c1cc(CN2CCOC(CCCc3ccccc3)C2)cs1 (stereo not given),28.9% (inactive)

row,SMILES,inhibition
1,CCOC(=O)c1c(C)c(C(=O)NC2CC(C)CC(C)(C)C2)c(C)n1CC (stereo not given),93.8% (active)
2,COc1cccc(C(=O)Oc2ccc(C(=O)COC(=O)C3CC(=O)N(C4CCCCC4)C3)cc2)c1 (stereo not given),-11.2% (inactive)
3,c1ccc2[nH]c(-c3ccc(OCc4nc(CC5CC5)no4)cc3)nc2c1,10.7% (inactive)
4,COc1ccc(-c2csc(NCc3ccco3)n2)cc1,70.6% (active)
5,Cc1ccccc1C(C)NS(=O)(=O)c1ccc(Cl)cc1 (stereo not given),17.3% (inactive)
6,COc1ccc(Nc2ncc([N+](=O)[O-])cc2[N+](=O)[O-])cc1,inactive
7,CN(C)c1cccc(C(=O)NCC2COc3ccccc3C2)c1 (stereo not given),13.6% (inactive)
8,Cc1ccc(NC(=O)N(C)Cc2cccc(F)c2)c(Cl)c1,9.23% (inactive)
9,CCOC(=O)C1=C(O)/C(=C\c2cccc(C)n2)SC1=Nc1cccc(F)c1,-12.2% (inactive)
10,O=c1c2c3c(sc2ncn1Cc1cccc2ccccc12)CCCC3,21.4% (inactive)
11,N[C@@H](C(=O)O)[C@@H](O)[C@H](O)[C@H](O)CO,-6.84% (inactive)
12,CCCC(C)(C)NC(=O)c1nnn(-c2ccc(F)cc2)c1C,16.4% (inactive)
13,NCc1ccc(Oc2cccc(Cl)c2Cl)cc1,62.9% (active)
14,CCOC(C)c1nc(CN2CCc3cc(Br)ccc32)cs1 (stereo not given),28.4% (inactive)
15,Cc1ccc(-c2nc(COc3ccc(C)cn3)co2)cc1,58.5% (active)
16,CCOCCSc1nnc(C)c2cnn(-c3ccc(C)c(C)c3)c12,51.4% (active)
17,Cc1ccc(Nc2nc(N3CCN(Cc4ccccc4)CC3)nc3nccnc23)cc1Cl,19.4% (inactive)
18,O=C1CCC2(CCCO2)CCN1Cc1ccc(C(F)(F)F)nc1 (stereo not given),-2.37% (inactive)
19,N#Cc1ccc(COc2ccc(Br)cc2Br)cc1,1.7% (inactive)
20,CC1CCc2nc(C(C#N)=Cc3cccs3)sc2C1 (stereo not given),-38.8% (inactive)
21,CC(C)CN1C(=O)C(=Cc2c(N3CCN(CCO)CC3)nc3ccccn3c2=O)SC1=S,7.51% (inactive)
22,Cc1ccn2c(=O)nc(SCc3ccc(Cl)cc3)nc2c1,77.5% (active)
23,Cc1cc(OCc2nc(C(=O)NCC(C)C)cs2)ccc1Cl,8.24% (inactive)
24,CN=c1scc(-c2ccc(F)cc2)n1N=Cc1ccccc1Br,-41.8% (inactive)
25,COc1ccc(O)c(C=Nn2c(C)csc2=NC(C)C)c1,34% (inactive)
26,N#Cc1ccc([N+](=O)[O-])c(O)c1,77.2% (active)
27,O=S(N1CCc2ccccc2C1)C12CC3CC(CC(C3)C1)C2 (stereo not given),80.3% (active)

row,SMILES,inhibition
1,O=C(Nc1cccc(-c2ccc(F)cc2)c1)C1CCCN(Cc2cccnc2)C1 (stereo not given),47.1% (inactive)
2,O=S(=O)(Oc1ccc2oc3ccccc3c2c1)c1ccc2c(c1)OCCO2,31.3% (inactive)
3,Nc1ccc2oc(-c3cccc(I)c3)nc2c1,60.4% (active)
4,O=C(COCC(F)(F)F)Nc1ccc2c(c1)C(=O)CCC2,81.5% (active)
5,COc1ccc2nc(C(=O)NCC(C)c3ccccc3)ccc2c1 (stereo not given),52.4% (active)
6,Cc1cc(C2=NNC(=NCc3ccc4c(c3)OCO4)SC2)c(C)n1Cc1ccco1,-5.02% (inactive)
7,Fc1ccccc1CON=C1CCN(c2ncccn2)CC1,83.5% (active)
8,COc1cccc(-c2ccccc2NC(=O)C2CCN(CC3CC=CCC3)CC2)c1 (stereo not given),84% (active)
9,O=C(CS(=O)CCOc1cccc(Br)c1)NCC1CCCCC1 (stereo not given),12.5% (inactive)
10,COc1ccc(CCNc2ncnc3[nH]ncc23)cc1,8.19% (inactive)
11,CC(=O)Oc1ccc2c(=O)c(-c3ccc4c(c3)OCCO4)c(C)oc2c1OC(C)=O,26.1% (inactive)
12,Nc1ccc2c(c1)-c1ccccc1C2,-7.01% (inactive)
13,Nc1nccnc1C(=O)NCCSCc1ccsc1,-5.01% (inactive)
14,Cc1nc(-c2ccc(NC(=O)C3CCOCC3)cc2)co1,88.5% (active)
15,CCOC(=O)C1=C(C)N=c2s/c(=C/c3cccc([N+](=O)[O-])c3)c(=O)n2C1c1ccccc1F (stereo not given),-21.3% (inactive)
16,CCCCCSc1n[nH]c(-c2ccc(C)cc2)n1,84.7% (active)
17,O=S(=O)(Nc1ccc(F)c(Cl)c1)c1ccc(Cl)cc1F,66.8% (active)
18,C=CCN=c1scc(-c2ccc(Cl)cc2)n1N=Cc1cccnc1,9.02% (inactive)
19,Cc1ccc(OCc2cc(C(=O)N3CCC(C(=O)c4ccccc4)CC3)no2)cn1,inactive
20,Cc1nn2c(-c3ccccc3Cl)cc(C(=O)O)nc2c1-c1ccccc1,71.1% (active)
21,Cc1nc(-n2nc(C3CC3)cc2NC(=O)c2ccc(F)cc2)[nH]c(=O)c1C,101% (active)
22,Cc1ccccc1OCC(=O)N1CCOC(COc2cccc(C(F)(F)F)c2)C1 (stereo not given),6.21% (inactive)
23,CCCc1cc(NCc2cccnc2)n2ncc(-c3ccccc3)c2n1,13.7% (inactive)
24,O=C(OCC1CC2CCC1C2)C(c1ccccc1)n1cccn1 (stereo not given),92.2% (active)
25,CC(=O)c1ccc(C(=O)N2CCC(C(=O)Nc3cccc(-c4ccco4)c3)CC2)s1,92.1% (active)
26,COc1c(Cl)cc(C(=O)NCC(c2cccc(F)c2)N(C)C)cc1Cl (stereo not given),-3.98% (inactive)
27,COC(=O)c1ccc(CSC(=S)N(C)C)cc1,82.1% (active)

row,SMILES,inhibition
1,CN(Cc1ccc2cccc(O)c2n1)Cc1noc(C2CCC2)n1,98.5% (active)
2,Cc1cccc(C)c1Cn1c(C)c(C(=O)NCc2ccc(Cl)c(Cl)c2)sc1=O,16.1% (inactive)
3,CN(CC1COc2ccccc2O1)C(=O)CCl (stereo not given),-21.8% (inactive)
4,COCc1[nH]n2c(=O)c(Cl)c(C)nc2c1-c1ccc(C)cc1,98.7% (active)
5,CC(C)NC(=O)NC(=O)COC(=O)C1CC1,23.7% (inactive)
6,CCOc1cccc(OCCCOc2ccc([N+](=O)[O-])cc2)c1,86% (active)
7,O=C(NCCn1nc(-c2cccnc2)ccc1=O)Nc1ccc(C(F)(F)F)cc1,18.6% (inactive)
8,CC(C)c1ccc(C(N)=S)cc1,99.7% (active)
9,CCCc1cc(=O)[nH]c(-n2nc(C)cc2NC(=O)/C=C/c2ccc(OC)c(OC)c2)n1,102% (active)
10,COc1ccc(S(=O)(=O)Nc2ccc3c(c2)OC(F)(F)O3)cc1,33% (inactive)
11,N#Cc1c(N)sc2c1CCN(c1nccc(C(F)(F)F)n1)C2,-0.04% (inactive)
12,c1ccc(-c2nnc3n2NC(c2ccc4c(c2)OCO4)S3)cc1 (stereo not given),-2.01% (inactive)
13,O=c1cc(CNc2cccc(F)c2)nc2sc3c(n12)CCCC3,30.1% (inactive)
14,CC(C)CCc1nc(Cn2c(C(F)(F)F)ccc(C(N)=O)c2=O)cs1,11.8% (inactive)
15,COc1ccc(C)cc1C(=O)Nc1ccc(N2CCCCC2)nc1,2.05% (inactive)
16,COc1cccc(C(=O)Nc2nc(-c3ccccc3)cs2)c1,71.2% (active)
17,C=CC[P+](N(CCC)CCC)(N(CCC)CCC)N(CCC)CCC,80% (active)
18,O=C(CN1CCc2ccccc2C1)NCC1CCN(c2ccccc2)C1 (stereo not given),91.3% (active)
19,Cc1ccc(NC(=O)CN2CSCC2=O)cc1OCC(F)F,81.5% (active)
20,CCCCSc1nsc(NC(C)=O)n1,71.7% (active)
21,S=C(NCCc1ccccc1)NC1CCSc2ccccc21 (stereo not given),31.4% (inactive)
22,N#Cc1cccc(C(=O)NCc2cccc(-c3ncc(-c4ccc(F)cc4)[nH]3)c2)c1,81.2% (active)
23,c1ccc(Cn2cc(CN3CCN(c4ncccn4)CC3)c(-c3cc4ccccc4o3)n2)cc1,inactive
24,N#CC(C(=O)C1c2ccccc2-c2ccccc21)c1nc2ccccc2s1 (stereo not given),33.3% (inactive)
